According to PubChem BioAssay (Tox21):
Several values for one entry are separate records, joined by “and”; a condition that tells them apart may be missing. Equal values may be shown once. Records with an inconclusive call do not appear. Activity calls are given as the source filed them. Unless noted, calls follow the shape of the dose curve; as a rule, active = well fitted curve in the direction sought with a large enough effect in the repeat runs; inconclusive = weak or mixed curves; inactive = no such curve, though single readings can be large; an effect the other way counts as inactive or inconclusive.

How the values were obtained:
[1] = biological target: Estrogen receptor beta (Homo sapiens) (UniProt Q92731); test: qHTS assay to identify small molecule antagonists of the estrogen receptor beta (ER-beta) signaling pathway (AID 1259378; active = well fitted inhibition curve with a large enough effect in the signal ratio in the repeat runs, not every such curve was filed as active; the % refers to the signal ratio; also: potency is read from the fitted curve at half-maximal effect)
Estrogen receptor beta (Homo sapiens), sequence (Q92731 whole entry, looked up): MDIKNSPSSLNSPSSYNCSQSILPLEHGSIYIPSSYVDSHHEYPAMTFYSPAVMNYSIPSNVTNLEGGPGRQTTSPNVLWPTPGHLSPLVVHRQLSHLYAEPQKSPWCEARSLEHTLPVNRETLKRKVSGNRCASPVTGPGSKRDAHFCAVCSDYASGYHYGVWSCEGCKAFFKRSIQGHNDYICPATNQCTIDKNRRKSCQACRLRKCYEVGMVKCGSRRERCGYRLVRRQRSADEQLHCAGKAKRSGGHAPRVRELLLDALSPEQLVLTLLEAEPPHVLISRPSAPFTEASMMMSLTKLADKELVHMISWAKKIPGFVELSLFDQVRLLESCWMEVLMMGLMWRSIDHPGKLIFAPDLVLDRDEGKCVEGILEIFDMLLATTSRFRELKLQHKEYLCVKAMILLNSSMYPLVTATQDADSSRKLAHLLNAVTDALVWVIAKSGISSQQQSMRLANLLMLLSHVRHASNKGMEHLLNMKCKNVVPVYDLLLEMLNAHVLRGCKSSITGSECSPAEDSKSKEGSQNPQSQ
Procedure, shortened: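 Antagonist mode: compounds added to beta-lactamase reporter HEK293T ER-beta-UAS cells stimulated with E2 (1nM final), 16 hr at 37C. LiveBLAzer B/G FRET substrate, 2 hours room temperature, fluorescence read-out.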

[2] = qHTS assay to identify small molecule agonists of the androgen receptor (AR) signaling pathway in the presence of an antagonist - cell viability counter screen (AID 1259379); also: nearly all actives have a fitted effect of over 25% in size; also: potency is read from the fitted curve at half-maximal effect
Procedure, shortened: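 Cytotoxicity is assessed by CellTiter-Fluor in MDA-kb2 cells carrying an MMTV-driven luciferase reporter. Cells receive 3.0uM nilutamide plus compounds at 15 concentrations and incubate 16 hr at 37C without CO2 before fluorescence reading.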

[3] = qHTS assay to identify small molecule antagonists of the estrogen receptor beta (ER-beta) signaling pathway - cell viability counter screen (AID 1259382); also: nearly all actives have a fitted effect of over 55% in size; also: potency is read from the fitted curve at half-maximal effect
Procedure, shortened: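 Cytotoxicity counter screen multiplexed with the beta-lactamase antagonist assay: GripTite HEK293T ER-beta-bla cells were treated 16 hr with test chemicals in the presence of 1nM 17-beta-estradiol, and viability was measured by CellTiter-Glo.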

[4] = qHTS assay to identify small molecule agonists or antagonists of the thyroid stimulating hormone receptor (TSHR) signaling pathway - wild type cell line counter screen (AID 1259384; calls by dose curve)
Procedure, shortened: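 Counter screen in untransfected Hek293: compounds (15-point titration, triplicate) plus phosphodiesterase inhibitor Ro20-1724 added after 18 h plating; 30 min RT. Intracellular cAMP via competitive d2/cryptate immunoassay, 1 h incubation.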

[5] = qHTS assay to identify small molecule agonists of the estrogen receptor alpha (ER-alpha) signaling pathway in the presence of an antagonist - cell viability counter screen (AID 1259386);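 also: cells exposed to compounds for 22 h at 37 °C before the viability read; nearly all actives have a fitted effect of over 30% in size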; also: potency is read from the fitted curve at half-maximal effect
Procedure, shortened: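 Cytotoxicity was measured in parallel with the ERE-luciferase agonist screen, in the same wells. The cells were VM7Luc4E2, which endogenously express ER-alpha, and treatment was with compounds plus 10.0nM ICI-182,780 for 22hr.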

[6] = biological target: Progesterone receptor (Homo sapiens) (UniProt P06401); test: qHTS assay to identify small molecule antagonists of the progesterone receptor (PR) signaling pathway (AID 1346795; active = well fitted inhibition curve with a large enough effect in the signal ratio in the repeat runs, not every such curve was filed as active; the % refers to the signal ratio; also: potency is read from the fitted curve at half-maximal effect)
Progesterone receptor (Homo sapiens), sequence (P06401 whole entry, looked up): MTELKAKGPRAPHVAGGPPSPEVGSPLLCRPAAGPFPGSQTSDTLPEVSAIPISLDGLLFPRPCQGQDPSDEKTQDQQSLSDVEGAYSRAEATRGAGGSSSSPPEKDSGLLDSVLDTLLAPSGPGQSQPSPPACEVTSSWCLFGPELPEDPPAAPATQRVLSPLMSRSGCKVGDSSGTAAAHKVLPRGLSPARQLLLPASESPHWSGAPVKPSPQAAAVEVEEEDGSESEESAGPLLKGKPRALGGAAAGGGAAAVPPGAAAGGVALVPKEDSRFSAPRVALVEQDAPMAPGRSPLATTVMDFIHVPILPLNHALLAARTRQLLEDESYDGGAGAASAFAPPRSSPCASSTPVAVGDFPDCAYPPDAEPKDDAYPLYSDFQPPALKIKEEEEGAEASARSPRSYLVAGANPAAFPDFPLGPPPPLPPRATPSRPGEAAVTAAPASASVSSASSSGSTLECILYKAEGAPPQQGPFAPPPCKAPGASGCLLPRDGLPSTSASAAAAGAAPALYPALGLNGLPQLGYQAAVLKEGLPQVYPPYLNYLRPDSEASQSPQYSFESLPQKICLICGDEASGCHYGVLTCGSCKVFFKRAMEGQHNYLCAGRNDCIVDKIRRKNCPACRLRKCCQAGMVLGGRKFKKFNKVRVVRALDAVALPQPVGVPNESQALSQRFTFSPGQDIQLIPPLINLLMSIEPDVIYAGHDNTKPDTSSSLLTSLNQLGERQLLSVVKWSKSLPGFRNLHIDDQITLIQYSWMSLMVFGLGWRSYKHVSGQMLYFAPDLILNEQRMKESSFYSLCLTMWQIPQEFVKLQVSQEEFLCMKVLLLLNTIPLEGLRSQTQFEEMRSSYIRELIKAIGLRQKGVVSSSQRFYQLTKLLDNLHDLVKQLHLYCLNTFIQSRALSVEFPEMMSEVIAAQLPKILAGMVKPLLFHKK
Procedure, shortened: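 Beta-lactamase reporter, HEK293T PR-UAS-bla line; 2% charcoal-stripped FBS; 6 hr pre-incubation, 37C/5% CO2. Compound + R5020 1 nM final, 16 hr. LiveBLAzer B/G FRET substrate, 2 hr RT; fluorescence intensity read.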

[7] = qHTS assay to identify small molecule antagonists of the TGF-beta/Smad signaling pathway - cell viability counter screen (AID 1346824); also: nearly all actives have a fitted effect of over 50% in size
Procedure, shortened: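 Cytotoxicity counter-screen run in the same wells as the beta-lactamase Smad reporter read: CellTiter-Glo luminescence after 30 min at room temperature. HEK 293T SBE-bla cells had 5 hr compound exposure at 37 C with TGF-beta1 (0.25 ng/mL stock).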

[8] = qHTS assay to identify small molecule agonists of the TGF-beta/Smad signaling pathway - cell viability counter screen (AID 1346829); also: top concentration of the series differs between compounds; nearly all actives have a fitted effect of over 45% in size
Procedure, shortened: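 After overnight seating at 37 C and 5% CO2, reporter cells got compounds for 5 hr and FRET substrate for 2 hr; cell viability then came from CellTiter-Glo luminescence.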

[9] = qHTS assay to identify small molecule agonists of the TGF-beta/Smad signaling pathway (AID 1346859; active = well fitted activation curve with a large enough effect in the signal ratio in the repeat runs, not every such curve was filed as active; the % refers to the signal ratio; also: series mostly up to about 77 µM)
Procedure, shortened: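 Read-out: fluorescence at 460 and 530 nm (405 nm excitation) after a 2 hr room-temperature incubation with beta-lactamase FRET substrate. SBE-bla HEK 293T cells had been treated with test compounds for 5 hr at 37 C.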

[10] = biological target: Thyrotropin-releasing hormone receptor (Homo sapiens) (UniProt P34981); test: qHTS assay to identify small molecule antagonists of the thyrotropin-releasing hormone receptor (TRHR) signaling pathway (AID 1346877; active = well fitted inhibition curve with a large enough effect in the repeat runs, not every such curve was filed as active; also: series mostly up to about 51 µM)
Thyrotropin-releasing hormone receptor (Homo sapiens), sequence (P34981 whole entry, looked up): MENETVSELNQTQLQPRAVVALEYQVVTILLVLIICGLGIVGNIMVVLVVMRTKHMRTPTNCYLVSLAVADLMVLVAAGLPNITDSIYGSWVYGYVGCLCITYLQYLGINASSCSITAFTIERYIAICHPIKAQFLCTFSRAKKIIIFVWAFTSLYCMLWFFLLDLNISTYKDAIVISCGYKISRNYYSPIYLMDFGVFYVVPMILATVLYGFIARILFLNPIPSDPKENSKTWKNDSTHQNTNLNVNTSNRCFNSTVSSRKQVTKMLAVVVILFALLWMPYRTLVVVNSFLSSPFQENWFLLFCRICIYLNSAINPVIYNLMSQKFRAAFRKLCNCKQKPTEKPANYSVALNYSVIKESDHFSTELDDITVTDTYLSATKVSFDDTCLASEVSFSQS
Procedure, shortened: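 Antagonism is measured as suppression of the calcium response to 1 nM TRH in TRHR-HEK293 cells that have been dye-loaded for 2 h at 37 °C after overnight plating. Each compound is tested at 15 concentrations in triplicate.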

[11] = biological target: Thyrotropin-releasing hormone receptor (Homo sapiens) (UniProt P34981); test: qHTS assay to identify small molecule agonists of the thyrotropin-releasing hormone receptor (TRHR) signaling pathway (AID 1346891; calls by dose curve;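 also: HEK293 cells expressing TRHR with calcium dye readout; series mostly up to about 58 µM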)
Procedure, shortened: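 HEK293/TRHR cells, 1500 per well, 18 h 37 °C; Ca dye 2 h 37 °C; pin-tool compound addition (agonist mode); kinetic fluorescence 3 min, 1 s reads; 15 concentrations, triplicate.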

[12] = Human pregnane X receptor (PXR) small molecule agonists, qHTS cell viability counter screen (AID 1346977); also: nearly all actives have a fitted effect of over 50% in size
Procedure, shortened: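 Fluorescence read-out (CellTiter-Fluor) of viability in PXR-Luc HepG2 cells, multiplexed with the luciferase agonist read. Compounds in DMSO added after 5hr plating; 24hr total exposure at 37C, 5% CO2.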

[13] = Caspase-3/7 induction in HepG2 cells by small molecules, qHTS assay (AID 1346978); also: nearly all actives have a fitted effect of over 15% in size
Procedure, shortened: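 Caspase-3/7 induction was measured by Caspase-Glo 3/7 luminescence (30 min, room temperature) after a 17 hr compound exposure of wild-type HepG2 cells seeded at 2,000 per well and pre-incubated 5 hr.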

[14] = biological target: Thyrotropin receptor (Homo sapiens) (UniProt P16473); test: qHTS assay to identify small molecule antagonists of the thyroid stimulating hormone receptor (TSHR) signaling pathway (AID 1259385; calls by dose curve; also: nearly all actives have a fitted effect of over 20% in size)
Thyrotropin receptor (Homo sapiens), sequence (P16473 whole entry, looked up): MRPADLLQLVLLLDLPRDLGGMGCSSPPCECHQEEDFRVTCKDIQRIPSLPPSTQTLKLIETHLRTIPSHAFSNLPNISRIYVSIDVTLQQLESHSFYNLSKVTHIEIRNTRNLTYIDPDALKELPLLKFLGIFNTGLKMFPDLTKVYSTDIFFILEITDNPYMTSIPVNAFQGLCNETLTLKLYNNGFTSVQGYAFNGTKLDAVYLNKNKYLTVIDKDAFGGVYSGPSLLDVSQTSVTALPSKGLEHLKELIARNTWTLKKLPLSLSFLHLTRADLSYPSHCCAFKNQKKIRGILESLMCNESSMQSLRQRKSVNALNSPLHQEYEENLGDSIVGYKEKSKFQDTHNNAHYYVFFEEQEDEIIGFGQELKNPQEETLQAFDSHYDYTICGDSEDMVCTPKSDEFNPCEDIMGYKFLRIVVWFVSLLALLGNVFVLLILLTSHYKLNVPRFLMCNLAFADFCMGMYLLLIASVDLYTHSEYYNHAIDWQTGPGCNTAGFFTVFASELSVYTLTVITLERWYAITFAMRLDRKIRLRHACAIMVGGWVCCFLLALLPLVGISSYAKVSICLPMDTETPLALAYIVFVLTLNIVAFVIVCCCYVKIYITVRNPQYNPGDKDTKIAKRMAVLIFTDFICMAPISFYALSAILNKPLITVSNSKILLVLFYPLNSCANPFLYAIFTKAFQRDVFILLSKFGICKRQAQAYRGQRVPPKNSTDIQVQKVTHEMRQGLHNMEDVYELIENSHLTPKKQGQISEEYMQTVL
Procedure, shortened: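 Antagonist mode: compound-treated TSHR-expressing HEK293 cells were stimulated with 1.5 ng/mL TSH (final) in presence of Ro20-1724 for 30 min at RT. HTRF cAMP detection after 1 h; each compound tested at 15 concentrations, triplicate.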

[15] = biological target: Progesterone receptor (Homo sapiens) (UniProt P06401); test: qHTS assay to identify small molecule agonists of the progesterone receptor (PR) signaling pathway (AID 1346784; calls by dose curve; also: nearly all actives have a fitted effect of over 30% in size)
Procedure, shortened: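 HEK 293T PR-UAS-bla reporter cells, 2% charcoal-stripped FBS; 6 hr settle at 37C/5% CO2, compound (DMSO) 16 hr, LiveBLAzer B/G FRET substrate 2 hr RT, fluorescence intensity read.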

[16] = qHTS assay to identify small molecule antagonists of the progesterone receptor (PR) signaling pathway - cell viability counter screen (AID 1346798); also: nearly all actives have a fitted effect of over 50% in size; also: potency is read from the fitted curve at half-maximal effect
Procedure, shortened: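 Luminescence readout (CellTiter-Glo, 30 min, RT) of viability in PR-UAS-bla HEK293T cells exposed to compound and R5020 agonist for 16 hr at 37C, 5% CO2; run in the same wells as the beta-lactamase reporter read.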

[17] = qHTS assay to identify small molecule agonists of the progesterone receptor (PR) signaling pathway - cell viability counter screen (AID 1346799; calls by dose curve; also: nearly all actives have a fitted effect of over 45% in size)
Procedure, shortened: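 HEK293T PR-UAS-bla, 3,000 cells/well, 2% charcoal-stripped FBS; 6 h settle, compound 16 h at 37C/5% CO2; LiveBLAzer 2 h RT, then CellTiter-Glo 30 min RT, luminescence read.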

[18] = qHTS assay to identify small molecule agonists of the estrogen receptor beta (ER-beta) signaling pathway - cell viability counter screen (AID 1259380); also: nearly all actives have a fitted effect of over 30% in size; also: potency is read from the fitted curve at half-maximal effect
Procedure, shortened: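 Cytotoxicity is measured in parallel with the reporter screen: after 16 hr compound exposure at 37C and a 2 hr LiveBLAzer step, CellTiter-Glo is added to the same ER-beta-UAS-bla HEK293T wells and luminescence read after 30 min.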

[19] = biological target: Estrogen receptor (Homo sapiens) (UniProt P03372); test: qHTS assay to identify small molecule agonists of the estrogen receptor alpha (ER-alpha) signaling pathway in the presence of an antagonist (AID 1259383; calls by dose curve; also: top concentration of the series differs between compounds; nearly all actives have a fitted effect of over 15% in size)
Estrogen receptor (Homo sapiens), sequence (P03372 whole entry, looked up): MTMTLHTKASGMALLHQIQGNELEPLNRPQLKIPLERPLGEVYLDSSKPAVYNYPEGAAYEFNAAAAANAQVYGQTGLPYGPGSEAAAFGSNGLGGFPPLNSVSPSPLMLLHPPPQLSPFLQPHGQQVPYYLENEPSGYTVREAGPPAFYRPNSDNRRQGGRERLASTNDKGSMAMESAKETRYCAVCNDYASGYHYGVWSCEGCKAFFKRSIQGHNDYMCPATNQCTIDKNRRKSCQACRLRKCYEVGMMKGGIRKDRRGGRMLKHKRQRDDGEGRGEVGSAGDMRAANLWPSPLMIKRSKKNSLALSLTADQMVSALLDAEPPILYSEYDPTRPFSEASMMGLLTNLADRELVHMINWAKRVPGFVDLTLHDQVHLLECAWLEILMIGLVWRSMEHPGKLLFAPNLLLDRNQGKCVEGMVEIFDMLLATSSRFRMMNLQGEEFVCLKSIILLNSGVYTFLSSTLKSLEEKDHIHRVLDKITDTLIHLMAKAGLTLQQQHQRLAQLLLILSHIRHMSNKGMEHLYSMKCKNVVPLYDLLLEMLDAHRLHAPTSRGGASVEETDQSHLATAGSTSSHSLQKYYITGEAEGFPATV
Procedure, shortened: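 Agonist-mode confirmation in the presence of the ER antagonist ICI-182,780 at 10.0nM final. Breast-derived VM7Luc4E2 reporter cells were exposed to compounds for 22hr, and ERE-driven luciferase was quantified by luminescence.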

[20] = biological target: Androgen receptor (Homo sapiens) (UniProt P10275); test: qHTS assay to identify small molecule agonists of the androgen receptor (AR) signaling pathway in the presence of an antagonist (AID 1259381; calls by dose curve; also: nearly all actives have a fitted effect of over 15% in size)
Androgen receptor (Homo sapiens), sequence (P10275 whole entry, looked up): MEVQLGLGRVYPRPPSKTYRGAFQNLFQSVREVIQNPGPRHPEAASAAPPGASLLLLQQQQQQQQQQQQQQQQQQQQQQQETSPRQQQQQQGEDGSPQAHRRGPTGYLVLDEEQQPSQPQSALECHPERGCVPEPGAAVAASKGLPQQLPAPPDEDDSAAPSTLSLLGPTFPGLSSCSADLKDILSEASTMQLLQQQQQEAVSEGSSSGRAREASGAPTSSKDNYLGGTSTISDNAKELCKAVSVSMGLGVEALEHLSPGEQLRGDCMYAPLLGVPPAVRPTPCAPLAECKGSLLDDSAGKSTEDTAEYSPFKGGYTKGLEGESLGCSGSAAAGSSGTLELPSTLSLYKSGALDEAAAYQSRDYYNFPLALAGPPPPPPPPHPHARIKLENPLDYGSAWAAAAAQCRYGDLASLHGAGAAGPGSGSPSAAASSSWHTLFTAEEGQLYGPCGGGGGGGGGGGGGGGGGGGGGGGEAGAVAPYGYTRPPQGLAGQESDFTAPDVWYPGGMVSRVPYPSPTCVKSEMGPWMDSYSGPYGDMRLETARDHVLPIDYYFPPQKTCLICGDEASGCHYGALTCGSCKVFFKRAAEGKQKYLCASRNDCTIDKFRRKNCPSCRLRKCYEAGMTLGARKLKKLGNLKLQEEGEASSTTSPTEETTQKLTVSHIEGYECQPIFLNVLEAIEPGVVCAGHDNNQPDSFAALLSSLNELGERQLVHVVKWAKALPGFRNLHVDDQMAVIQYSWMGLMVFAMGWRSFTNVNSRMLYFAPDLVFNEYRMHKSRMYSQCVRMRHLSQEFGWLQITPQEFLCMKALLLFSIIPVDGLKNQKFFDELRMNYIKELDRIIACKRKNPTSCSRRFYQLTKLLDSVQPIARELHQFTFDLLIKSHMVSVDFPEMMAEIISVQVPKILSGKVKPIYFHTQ
Procedure, shortened: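 Agonist-mode confirmation screen: human MDA-kb2 cells stably expressing luciferase under an MMTV promoter bearing AR and GR response elements, co-treated with 3.0uM nilutamide (final). Luminescence measured after 16hr compound incubation.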

Measured: Potency

CC(=O)Oc1ccc(C2(c3ccc(OC(C)=O)cc3)Oc3ccccc3NC2=O)cc1
active: [1] 1.88 µM | [6] 21.1 µM
not listed: [14] | [15] | [16] | [17] | [18] | [19] | [20]
inactive: all other assays above

CCCCC(CC)COC(=O)c1ccc(O)cc1 (stereo unspecified)
active: [1] 21.6 µM and 21.7 µM | [3] 68.6 µM | [6] 30.5 µM and 27.3 µM
not listed: [5] | [7] | [12] | [18] | [19] | [20]
inactive: all other assays above

CCOC(=O)N1CCC(=C2c3ccc(Cl)cc3CCc3cccnc32)CC1
active: [1] 15.4 µM | [18] 48.6 µM and 26.6 µM | [3] 54.5 µM | [6] 13.7 µM | [16] 61.1 µM
inactive: [19] | [7] | [8] | [10] | [13]

c1ccc(Sc2ccccc2)cc1
not listed: [1] | [10] | [11]
inactive: all other assays above

COc1cc(C(=O)NS(=O)(=O)c2ccccc2C)ccc1Cc1cn(C)c2ccc(NC(=O)OC3CCCC3)cc12
active: [1] 13.3 µM
not listed: [3] | [6] | [18] | [20]
inactive: all other assays above

C=CC(=C)CCC=C(C)C
inactive: [1] | [2] | [3] | [5] | [15] | [7] | [8] | [9] | [12] | [13]
active: [16] 54.5 µM

CC1=C(/C=C/C(C)=C/C=C/C(C)=C\C=O)C(C)(C)CCC1
active: [1] 32.5 µM | [18] 41 µM
not listed: [2] | [3] | [5] | [9] | [19] | [20]
inactive: all other assays above

O=Cc1ccc(F)cc1
not listed: [1] | [8] | [10] | [11]
inactive: all other assays above

CC1CCCNC1 (stereo unspecified)
not listed: [1] | [6] | [12] | [16] | [17] | [20]
inactive: all other assays above

ClC/C=C\CCl
not listed: [1] | [11] | [12] | [20]
inactive: all other assays above

CCCCCCCOC(=O)c1ccccc1C(=O)OCCCCCCC
not listed: [1] | [11] | [20]
inactive: all other assays above

Cn1cccc1
not listed: [1] | [11] | [20]
inactive: all other assays above

Nc1cc(Cl)c([N+](=O)[O-])cc1O
active: [2] 48.2 µM | [5] 54 µM
not listed: [1] | [6] | [10] | [11] | [12] | [20]
inactive: all other assays above

CCOC(=O)[C@@](C)(N)Cc1ccc(O)c(O)c1
not listed: [1] | [16] | [17] | [20]
inactive: all other assays above

O=C[C@H](O)[C@H](O)[C@H](O)CO
not listed: [1] | [10] | [16] | [19]
inactive: all other assays above
